# Reference: PubChem BioAssay AID1671190 (National Center for Advancing Translational Sciences (NCATS), 2021)
# About 6,100 (1.1%) of roughly 580,000 compounds were called active. Roughly 15% stayed inconclusive and do not appear here. Calls follow the shape of the dose curve; as a rule, active = well fitted inhibition curve with a large enough effect; inconclusive = small, poorly fitted or top-dose-only effect, or another doubt; inactive = no such curve, though single readings can be large or run the other way. The entries come from a sample that favours actives as a whole.
# Target: Polyunsaturated fatty acid lipoxygenase ALOX12 (Homo sapiens) (UniProt P18054)
# Sequence (P18054 whole entry, looked up): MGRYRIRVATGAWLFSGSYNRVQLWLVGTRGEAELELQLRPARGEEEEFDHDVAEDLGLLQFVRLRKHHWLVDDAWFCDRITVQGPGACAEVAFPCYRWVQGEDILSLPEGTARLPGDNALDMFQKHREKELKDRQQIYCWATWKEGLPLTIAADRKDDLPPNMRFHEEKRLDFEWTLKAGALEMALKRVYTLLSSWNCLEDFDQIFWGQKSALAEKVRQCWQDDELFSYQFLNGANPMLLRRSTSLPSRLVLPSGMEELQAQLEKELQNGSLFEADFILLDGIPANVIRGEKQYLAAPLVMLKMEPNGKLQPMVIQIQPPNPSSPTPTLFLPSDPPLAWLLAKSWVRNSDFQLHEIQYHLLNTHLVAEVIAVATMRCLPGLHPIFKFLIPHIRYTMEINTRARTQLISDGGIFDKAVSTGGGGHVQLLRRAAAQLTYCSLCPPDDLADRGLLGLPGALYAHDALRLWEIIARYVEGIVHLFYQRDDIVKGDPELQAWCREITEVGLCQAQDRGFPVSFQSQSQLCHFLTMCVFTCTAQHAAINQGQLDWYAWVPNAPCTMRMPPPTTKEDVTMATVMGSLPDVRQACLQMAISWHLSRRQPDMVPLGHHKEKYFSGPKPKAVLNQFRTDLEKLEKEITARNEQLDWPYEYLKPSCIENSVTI
# Assay: Primary qHTS assay for inhibitors of human arachidonate 12S-lipoxygenase (ALOX12): Round 2
# Details: purified 12hLO, xylenol orange hydroperoxide absorbance; series mostly up to 108 µM; activity change, negative = inhibition: at the top concentration
# In short: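 Hydroperoxide product was detected by ferrous iron/xylenol orange as the 573 to 405 nm absorbance ratio. Arachidonic acid at 40 uM (final) was turned over for 30 min at room temperature by 150 nM human 12hLO, pH 7.0 Hepes buffer, after 15 min compound preincubation.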
# % is scaled to controls: 0 for no effect and ±100 for the full control effect; potency is read from the fitted curve at half-maximal effect.
Compound,"activity change, negative = inhibition",Potency
Cc1noc(C)c1-c1cc(NCc2cccnc2)ncn1,,31.6 µM (active)
O=C(Nc1cnc(-c2cccc(Cl)c2)nc1)c1ccc(F)cc1,33.3% (inactive),
CCCn1nc(C(=O)Nc2nc(-c3ccc(NC(C)=O)cc3)cs2)c2ccccc2c1=O,9.87% (inactive),
CCCOc1ccc(-c2nc(C#N)c(N3CCN(C(=O)c4ccco4)CC3)o2)cc1,-45.2% (inactive),
CC[C@@H]1Cc2cc(O)ccc2C2=C1c1ccc(O)cc1C[C@H]2CC,,50.1 µM (active)
CCCCCn1nc(C(=O)Nc2ccccc2OCC)c2ccccc2c1=O,37.9% (inactive),
CC/C(=C(/c1ccccc1)c1ccc(OCC[N+](C)(C)C)cc1)c1ccccc1,,44.7 µM (active)
COc1ccc(-c2nc3cnccn3c2NC2CCCCC2)cc1-c1cccc(Cl)c1,,7.94 µM (active)
COc1ccccc1CN(C)C(=O)NCc1ccc(S(=O)(=O)N2CCCCC2)cc1,-8.8% (inactive),
S=c1[nH]nc(-c2cc(-c3ccsc3)n[nH]2)n1-c1ccccc1,,15.8 µM (active)
COc1ccc(-c2cc(N3CCN(C(=O)Cc4cccc(OC)c4)CC3)n[nH]2)cc1,-3.74% (inactive),
CNC(=O)c1nn(CC(=O)NC(C)c2ccccc2)c(=O)c2ccccc12 (stereo not drawn),3.81% (inactive),
O=C(Nc1cccc(Br)c1)c1csc2c1CCCC2,-49.6% (inactive),
Cc1cc2cc(-c3c(C)noc3C)nc(NCc3cccnc3)c2o1,42.9% [at 176 µM] (inactive),
CC(C)C(=O)Nc1cc(Cl)ccc1Cl,1.43% (inactive),
CCOc1ccc(C(=O)NC(=S)Nc2ccc(N3CCOCC3)c(Cl)c2)cc1[N+](=O)[O-],,14.1 µM (active)
Cc1cc(Br)ccc1NC(=O)C1CCCCC1,0.587% (inactive),
CCCC1CCC(c2ccc(-c3ccc(CC)cn3)cc2F)CC1 (stereo not drawn),2.03% (inactive),
CC1(C)C2CC[C@]3(C)C(CC=C4[C@@H]5C[C@@](C)(CO)CC[C@]5(C(=O)O)CC[C@]43C)[C@@]2(C)CC[C@@H]1O (stereo partly drawn),15.7% (inactive),
S=C(NN=Cc1ccccn1)Nc1ccccn1,,39.8 µM (active)
[O-]/[N+](=C\c1ccc2ccccc2n1)c1ccccc1,,11.2 µM (active)
CCOc1ccc2[nH]c(=O)c(CN(CCCO)C(C)=O)cc2c1,13.7% (inactive),
Cc1cccnc1CN(C(=O)c1cc(COc2ccccc2)[nH]n1)C(C)C,42.5% (inactive),
Cc1ccc(C(=O)c2ccc(N3CCN(C)CC3)c([N+](=O)[O-])c2)cc1,-21.1% (inactive),
NC(=O)C1CCN(C(=O)c2ccc3c(=O)n(Cc4cccc(Br)c4)c(=S)[nH]c3c2)CC1,,44.7 µM (active)
CCC(=O)NNC(=S)Nc1ccccc1,-23.1% (inactive),

Compound,"activity change, negative = inhibition",Potency
Cc1cccc(NC(=O)c2ccccc2NC(=O)CN2CCN(S(=O)(=O)c3cccs3)CC2)c1,3.21% (inactive),
CCCCCCSc1ccc([C@@H]2[C@@H]3C(=O)N(CC)C(=O)[C@@H]3[C@]3(C(=O)OC)CCCCN23)cc1OC,,17.8 µM (active)
C=CCOc1ccc(NC(=O)c2ccncc2)cc1,-6.7% (inactive),
CCc1c(C)sc(NC(=O)c2cccs2)c1C(N)=O,,20 µM (active)
CCN(C(=O)CCc1c[nH]c2ccccc12)c1ccc(F)cc1,-27.9% (inactive),
CCOc1ccccc1N1CCN(c2nc(-c3cccnc3)nc3ccccc23)CC1,3.11% (inactive),
Cc1c(Cl)cccc1NC(=S)NCCSc1ccc(Cl)cc1,-85.7% (inactive),
COc1ccc(NC2CC(=O)N(C)C2=O)cc1 (stereo not drawn),-37.5% (inactive),
CC(C)OCC(O)Cn1c(NCc2ccccc2)nc2c1c(=O)[nH]c(=O)n2C (stereo not drawn),-13.5% (inactive),
CCOc1ccccc1NC(=O)c1cnc(N2CCCCC2)c2ccccc12,7.78% (inactive),
c1ccc(CN2CCc3c(sc4c3c(N3CCOCC3)nc3nnnn34)C2)cc1,-7.17% (inactive),
COc1cccc2cc(S(=O)(=O)c3ccc(Cl)c(Cl)c3)c(=O)oc12,30.9% (inactive),
CC(C)C(=O)N/N=C/c1ccc(Cl)cc1,-13.7% (inactive),
Cc1cc(C)cc(NC(=O)COc2ncnc3ccccc23)c1,-13.6% (inactive),
COc1cccc2cc(/C=C(/C#N)c3nc4ccccc4[nH]3)oc12,-44.6% (inactive),
CCCCOCCCNC(=O)c1cccc(C#N)c1,8.27% (inactive),
C(=NCc1ccccc1)c1cn(-c2ccccc2)nc1-c1cccs1,,50.1 µM (active)
O=C(Nc1ccc(Cl)cc1)c1csc(C(O)c2cccc(C(F)(F)F)c2)n1 (stereo not drawn),,22.4 µM (active)
O=C1CC(c2ccc(C(F)(F)F)cc2)c2sc(C(=O)O)c(-c3ccccc3)c2N1 (stereo not drawn),-20.3% (inactive),
COc1ccc(/C=N/OCc2ccccc2C#N)c(OC)c1,10.2% (inactive),
CCC(CC)C(=O)Nc1sc(Nc2ccc(C)cc2)nc1C(N)=O,56.5% (inactive),
COc1ccc(C(C#N)=C2C=CC(=NO)c3ccccc32)cc1,,39.8 µM (active)
N#Cc1ccccc1S(=O)(=O)N1CCN(C(=O)c2cc(-c3ccccc3)nn2-c2ccccc2)CC1,-13.3% (inactive),
CN1CCN(c2ccc3nnc(C4CCC4)n3n2)CC1,54.1% (inactive),
CCOCCCNCc1ccccc1Cl,-55.1% (inactive),
Cc1ccc(S(=O)(=O)/N=C2\C=C(NS(=O)(=O)c3ccc(C)cc3)C(=O)c3ccccc32)cc1,,15.8 µM (active)

Compound,"activity change, negative = inhibition",Potency
O=C(CN1CCN(Cc2ccc(Cl)cc2)C1=O)NCc1ccc(F)cc1,-16.3% (inactive),
Cc1ccc(C)c(C(C)NC(=S)NCc2ccc(Cl)cc2)c1 (stereo not drawn),,31.6 µM (active)
CCC(CO)Nc1nc2c(c(=O)n(C)c(=O)n2C)n1Cc1c(Cl)cccc1Cl (stereo not drawn),-8.11% (inactive),
Fc1ccccc1N1CCN(c2nc(-c3cccnc3)nc3ccccc23)CC1,0.0579% (inactive),
Cc1cc(S(=O)(=O)N2CCCC2c2nnc3ccccn23)ccc1Br (stereo not drawn),-1.64% (inactive),
O=C(c1cccc(Cl)c1)N1CCC2(CC1)NCc1ccccc1NC2=O,3.75% [at 6.33 µM] (inactive),
Cc1nc2sccn2c(=O)c1S(=O)(=O)NCCc1ccccc1,28.5% (inactive),
COc1ccccc1-c1cc(NC(C)=O)c2ncc(-c3ccc(F)cc3)n2c1,,44.7 µM (active)
CCCOc1ccc(/C(O)=C2/C(=O)C(=O)N(CCN(C)C)C2c2ccc(OC)c(OC)c2)cc1 (stereo not drawn),0% (inactive),
O=C(COC(=O)CNC(=O)C1CCCCC1)NCc1ccccc1,0% (inactive),
CC(NC(=O)CSc1ccc(F)c(F)c1)c1nc2ccccc2[nH]1 (stereo not drawn),23.4% (inactive),
COc1ccc(C)cc1Nc1nc(C)nc2c1oc1ccccc12,,35.5 µM (active)
COC(=O)c1ccc(/C=C2\Oc3cc(OS(C)(=O)=O)cc(C)c3C2=O)cc1,-17.5% (inactive),
COC(=O)C1=C(C)NC(=O)C1(NC(=O)c1ccccc1F)C(F)(F)F (stereo not drawn),4.24% (inactive),
CN(Cc1ccccc1N1CCCC1)C(=O)c1ccc(S(=O)(=O)N2CCOCC2)cc1,7.09% (inactive),
Cc1cccc(N2CCN(c3ccc(C(=O)O)cc3NC(=O)c3ccccc3F)CC2C)c1 (stereo not drawn),,50.1 µM (active)
COc1cc(/C=C/c2nc3ccccc3s2)ccc1OC(F)F,3.41% (inactive),
O=C(Cc1ccccc1)Nc1sc2c(c1C(=O)Nc1ccc(Br)cc1)CCC2,-16% (inactive),
CCCCCCCCCOc1ccc(C(=O)c2ccccc2)cc1,19.7% (inactive),
CC(=O)c1ccccc1NCC(=O)NCC(F)(F)F,-15.2% (inactive),
CCN(CC)S(=O)(=O)c1ccc(N2CCOCC2)c(NC(=O)CC2CCCC2)c1,27.8% (inactive),
Cc1ccc(-n2ncc3c(NNC(=O)C4CCCCC4)ncnc32)cc1,-0.144% (inactive),
O=C1CC(c2ccccc2)C(c2ccccc2)=NN1 (stereo not drawn),2.96% (inactive),
O=C(O/N=C1\CCCc2oc3c(c21)CCCC3)c1ccc(Cl)c(Cl)c1,9.98% (inactive),
CCCCCCCC1CCC(c2ccc(-c3ccc(CCCC)cn3)cc2)CC1 (stereo not drawn),8.25% (inactive),
O=C(NCCc1cccnc1)c1cccc(Cl)c1Cl,5.55% (inactive),

Compound,"activity change, negative = inhibition",Potency
CC(=O)NC(NC(=S)Nc1c(C)n(C)n(-c2ccccc2)c1=O)C(Cl)(Cl)Cl (stereo not drawn),-12.2% (inactive),
COC(=O)c1ccc2c(c1)nc1n2[C@@H](CNCc2cccc(OC)n2)COC1,-2.06% [at 176 µM] (inactive),
CO/N=C(/C(=O)N[C@@H]1C(=O)N2C(C(=O)O)=C(Cn3nnc(C)n3)CS[C@H]12)c1csc(N)n1,-8.52% [at 22.9 µM] (inactive),
CCCCN(C)C(=O)CCNC(=O)Cn1cnc2sc3c(c2c1=O)CCCC3,1.19% (inactive),
CC(C)Oc1ccc(Cc2n[nH]c(=S)n2Cc2ccccc2)cc1Cl,-6.13% (inactive),
Oc1cc2c(cc1O)CN(C(=S)NCCc1ccc(Cl)cc1)CCC2,,17.8 µM (active)
COc1ccc(C2NC(=O)C(=O)/C2=C(\O)c2ccc(Cl)cc2)cc1OC (stereo not drawn),,28.2 µM (active)
Cc1[nH]n(C(N)=S)c(=O)c1N=Nc1ccc(Cl)cc1Cl,-80.5% (inactive),
S=C(NCCC1=CCCCC1)Nc1ccccc1,-11.4% (inactive),
O=C(c1cccc(Cl)c1)N1CCc2nc(C3CC3)nc(-c3ccc(Cl)cc3)c2C1,-20.8% (inactive),
COC(=O)C1=C(C)N(C)C(C)=C(C(=O)OC)C1c1cccc(Br)c1,34.3% (inactive),
O=C(NCCc1nc2ccccc2[nH]1)c1ccc(N2CCCN(Cc3cccc(F)c3)C2=O)cc1,5.35% (inactive),
Cc1cccc(NCC(=O)Nc2cc(Cl)ccc2-n2cncn2)c1C,10.3% (inactive),
Cc1[nH]c2ccccc2c1C(=O)C(=O)NC(C)CCc1ccccc1 (stereo not drawn),-38.1% (inactive),
CCCc1nc2c(-c3ccc(Cl)cc3)c(C)[nH]n2c(=O)c1Cl,-11.8% (inactive),
COc1cc(C2CC(=O)Nc3nc(-c4ccccc4)[nH]c(=O)c32)ccc1OCc1ccc(F)cc1 (stereo not drawn),5.03% (inactive),
CCNC(=O)CN1CCCN(C(=O)CCCc2c[nH]c3ccccc23)CC1,9.16% (inactive),
CC(C)(C)C1C/C(=C/c2ccco2)C(=O)/C(=C/c2ccco2)C1 (stereo not drawn),,39.8 µM (active)
O=C(Nc1ccc(F)c(F)c1)c1nc2ccccc2nc1N1CCOCC1,-46.7% (inactive),
CCOC(=O)NC(CNC(=O)c1ccccc1OC)CC(C)C (stereo not drawn),-16% (inactive),
O=C1Nc2ccc(-c3ccc(Cl)cc3)cc2C(=O)N2CC[C@H](NC(=O)N3CCOCC3)[C@@H]12,-2.01% (inactive),
CC(=O)Nc1ccc(Cl)c(-c2nc3cc(C)ccc3o2)c1,3.99% (inactive),
COc1cccc(NC(=O)c2ccc3c(c2)NC(C)(COc2ccccc2)CO3)c1 (stereo not drawn),-2.36% [at 176 µM] (inactive),
Cc1nn(C)c2c1c(C(F)(F)F)cc(=O)n2C(C)C(=O)NCc1ccc(Cl)cc1 (stereo not drawn),-0.223% (inactive),
CNc1c(NC(=O)Nc2ccc(F)cc2F)c(=O)oc2ccccc12,-1.6% (inactive),
